# VACV Venus inh – qHTS for Stage-Specific Inhibitors of Vaccinia Orthopoxvirus: Venus Reporter Primary qHTS; Vaccinia virus Venus reporter expression, fluorescence; Potency, µM (series often up to 36.5 µM), for inactives: at the highest dose activity change, negative = inhibition, most hits filed as inhibitors; 0.46% of 330,000 active; AID 720580, 2013; calls by dose curve; tested in A549 cells; also: nearly all actives have a fitted effect of over 30% in size
# Pf growth 48h – Primary qHTS for delayed death inhibitors of the malarial parasite plastid, 48 hour incubation; AID 504832, 2011; Potency, µM (titrated, usually from 28.7 µM), for inactives: top-dose activity change, negative = inhibition, actives largely listed as inhibitors; 5.9% of 310,000 active; P. falciparum luciferase growth in erythrocytes, 48 h
#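 Here the parasites carry a stable luciferase gene and grow inside erythrocytes in Albumax-based RPMI medium with compound for one erythrocytic cycle. Activity is scored as loss of luminescent signal.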
# Vaccinia mCherry – qHTS for Stage-Specific Inhibitors of Vaccinia Orthopoxvirus: mCherry Reporter Primary qHTS | Vaccinia virus mCherry reporter infection, fluorescence | Potency, µM (titrated, usually from 36.5 µM), without a hit: top-dose activity change, negative = inhibition, hits mostly inhibitors | 0.63% of 310,000 active | AID 720579, 2013; calls by dose curve; tested in A549 cells; also: nearly all actives have a fitted effect of over 35% in size
# Pf growth 96h – Primary qHTS for delayed death inhibitors of the malarial parasite plastid, 96 hour incubation; AID 504834, 2011; Potency, µM (doses to about 28.7 µM), for the others: at the highest dose activity change, negative = inhibition, actives largely listed as inhibitors; P. falciparum luciferase reporter growth, 96 h; 6.9% of 320,000 active
#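 Two-generation exposure (96 h) targets delayed-death phenotype. Reporter parasites carrying integrated firefly luciferase, in red cells at 2% hematocrit and 0.05% parasitemia final, kept at 37 C, 5% CO2; luminescence loss indicates inhibition.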
# AMA1 RON2 block – qHTS for Inhibitors of AMA1-RON; Towards Development of Antimalarial Drug Lead: Primary Screen. Plasmodium falciparum AMA1 (3D7) - RON2 peptide interaction. AlphaScreen AMA1-biotinylated RON2 peptide binding. Potency, µM (highest dose often 58.2 µM), for inactives: at the top dose activity change, negative = inhibition, usual class: inhibitors. 0.2% of 360,000 active. AID 720542, 2013;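 also: 0% = vehicle wells and -100% = peptide control; nearly all actives have a fitted effect of over 45% in size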
#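 AMA1 (3D7) with his tag at 25 nM final met compounds first, then biotinylated RON2 peptide at 25 nM; detection used donor plus acceptor beads, 10 µg/mL apiece, read by AlphaScreen after 30 min at room temperature.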
# * = called active by the depositor; i = inactive; ? = inconclusive; · = no result shown; [ ] = another dose, or the depositor's remark. Only some compounds are listed: those with a hit (about 8.7% of all), similar ones and a draw of the others. Unless noted, calls follow the shape of the dose curve; as a rule, active = well fitted curve in the direction sought with a large enough effect; inconclusive = small, poorly fitted or top-dose-only effect, or another doubt; inactive = no such curve, though single readings can be large; an effect the other way counts as inactive or inconclusive. Unless noted, % is scaled to controls: 0 for no effect and ±100 for the full control effect; potency is read from the fitted curve at half-maximal effect.
SMILES,VACV Venus inh,Pf growth 48h,Vaccinia mCherry,Pf growth 96h,AMA1 RON2 block
CS(=O)(=O)c1ccc(-c2csc(N3CCC(C(N)=O)CC3)n2)cc1,·,5%,·,0%,·
CC(C)C(NC(=O)c1ccccc1NC(=O)c1ccco1)C(=O)NNC(=O)c1ccncc1 (stereo not drawn),-2%,?,-9%,?,64%
COc1ccc(C(CNC(=O)c2cc(S(=O)(=O)N3CCCC3)ccc2Cl)N2CCCC2)cc1 (stereo not drawn),·,?,·,9.3µM*,-2%
CCc1ccccc1Nc1nc(-c2cccnc2)cs1,·,12µM*,·,9.3µM*,-4%
CCn1c2ccccc2c2nnc(SC3CCOC3=O)nc21 (stereo not drawn),-4%,·,-16%,·,·
CC(=O)Nc1ccc(NC(=O)CCCCCN2C(=O)c3ccccc3C2=O)cc1,·,·,·,-12%,2%
O=C1C[C@H]2C=CCc3cccc(c32)CN1Cc1cccc(F)c1,-7%,·,-3%,·,·
COc1ccc(-c2cn3nc(N4CCCC(C(=O)Nc5ccc(C)c(C)c5)C4)sc3n2)cc1 (stereo not drawn),-13%,·,-12%,·,·
CCN(CC1CCCO1)C(=O)c1cc(COc2cc(C)c(Cl)c(C)c2)on1 (stereo not drawn),·,2%,·,12µM*,20%
Cc1oc(S(=O)(=O)N2CCCCC2)cc1NC(=O)Nc1ccc(F)cc1,·,?,·,5.9µM*,-2%
CCOc1ccc(Oc2c(/C=N/NC(=O)C3CC3)c(C)nn2-c2ccccc2)cc1,-14%,3.3µM*,-17%,?,-13%[11.6 µM]
O=C(c1ccco1)N1CCN(S(=O)(=O)c2ccccc2[N+](=O)[O-])CC1,-3%,?,1%,69%,24%
O=C(c1ccc(Cl)c(S(=O)(=O)NCc2ccccc2)c1)N1CCN(c2ccccn2)CC1,-23%,?,-30%,4.7µM*,1%
COc1ccc(C(C)=O)cc1CC(=O)Nc1cccc(S(=O)(=O)N2CCOCC2)c1,·,13µM*,·,7.4µM*,2%
Cc1onc(-c2ccccc2)c1C(=O)NCc1ccccn1,-6%,?,-9%,·,19%
CCOc1ccc(S(=O)(=O)N2CCCCC2)cc1NC(=O)CCc1ccc(OC)cc1,-6%,13µM*,i,10µM*,-18%
O=C(Nc1ccc2ccccc2c1)NC1CCS(=O)(=O)C1 (stereo not drawn),·,50%,·,5%,-2%
CCCCSc1nc2c(c(C(F)(F)F)c1C#N)CCC2,·,·,·,?,45%
CC12CCC(C(=O)N(CSC(=S)N/N=C\c3ccccc3O)C1=O)C2(C)C (stereo not drawn),-18%,10µM*,·,?,20µM*
CC(NC(=O)Cc1ccccc1F)c1ccc(F)cc1 (stereo not drawn),-3%,20%,5%,12%,16%
CCCS(=O)(=O)N1CCC(C(=O)NCCN2CCC(Cc3ccccc3)CC2)CC1,-6%,4.1µM*,-16%[1.46 µM],2%,0%
CC1CN(S(=O)(=O)c2cccc(C(=O)OCc3cc(=O)oc4cc(O)ccc34)c2)CC(C)O1 (stereo not drawn),·,?,·,-17%,-29%
Cc1nnc(SCC(=O)NC2CCCCC2)n1-c1ccccc1,-6%,·,i,·,16%
O=C(c1ccccc1)N1CCCC(c2nc3c(nnn3Cc3ccccc3)c(=O)[nH]2)C1 (stereo not drawn),-14%,13µM*,-10%,39%,33%
COc1ccc(-c2cnc(SCC(=O)Nc3ccc4c(c3)OCO4)n2Cc2ccco2)cc1,-14%,·,-24%,·,14µM*
SMILES,VACV Venus inh,Pf growth 48h,Vaccinia mCherry,Pf growth 96h,AMA1 RON2 block
CCC(C)C(NC(=O)c1ccccc1NC(=O)c1ccco1)C(=O)NC1CCCCC1 (stereo not drawn),-18%,9.3µM*,·,310%,2%
O=C(COC(=O)c1cncc(Br)c1)Nc1nc(-c2ccc(F)cc2)cs1,-13%,58%,-7%,43%,5%
CCN1CCN(CCNC(=O)c2ccc3c(c2)N(Cc2cccc(Cl)c2)C(=O)c2ccccc2S3=O)CC1 (stereo not drawn),-30%,12µM*,-5%,?,-2%
COc1ccccc1NC(=O)C(CC(C)C)NC(=O)C1CCCCC1 (stereo not drawn),·,·,·,8.3µM*,-1%
CCc1ccccc1NC(=O)c1cnc(N2CCCCC2)c2ccccc12,-8%,·,-5%,·,·
COc1ccccc1-c1cc(C(F)(F)F)n2ncc(C(=O)N3CCc4ccccc4C3)c2n1,?,2.3µM*,?,?,23%
CCc1ccccc1NCc1nnc2n1CCCCC2,6%,·,3%,·,·
CCOC(=O)N1CCC(NC(=O)Cc2ccccc2)CC1,·,25%,·,-21%,-21%
CCOC(=O)C(NC(=O)c1ccccc1Cl)(Nc1sc2c(c1C(N)=O)CCC2)C(F)(F)F (stereo not drawn),·,?,·,4.1µM*,13%
CCCC(C(=O)Nc1ccc(S(=O)(=O)N2CCCC2)cc1)c1ccccc1 (stereo not drawn),-28%,10µM*,-10%,?,15%
Cc1nn(-c2ccccc2)c(C)c1/C=N/NC(=O)c1ccccc1O,-12%,3.7µM*,-18%,6.6µM*,56%
CCCN1CCN(C(=O)c2ccc3nc(CC)c(CC)nc3c2)CC1,-1%,35%,-12%,444%,13%
O=C(NCC(c1ccco1)N1CCCC1)c1cc2ccccc2s1 (stereo not drawn),·,2.6µM*,·,4.1µM*,-1%
COc1cc2nc(CN(CCO)C3CS(=O)(=O)CC3O)nc(N3CCCCC3)c2cc1OC (stereo not drawn),-11%,·,-12%,·,·
CCCc1cc(C(=O)NCc2ccccc2)no1,-3%,56%,4%,287%,-1%
CCC1(C)Cc2ccccc2-c2nc3n(c(=O)c21)CCCCC3 (stereo not drawn),·,-5%,·,23%,-1%
O=C(NC(NC(=S)Nc1ccccc1Cl)C(Cl)(Cl)Cl)c1cccc(Cl)c1 (stereo not drawn),?,?,13µM*,71%,1%
CCCN(CCC)CCNC(=O)C1CC(=O)N(c2ccc(OC)cc2)C1c1ccc(OC)cc1 (stereo not drawn),·,?,·,1.7µM*,-1%
Cc1c(NC(=O)c2c(F)cccc2F)c(=O)n(-c2ccccc2)n1C,11%,8%,·,-20%,-6%
COCCN(C(=O)Cc1cccs1)C(C(=O)NCc1ccc(OC)cc1)c1ccc(OC)cc1 (stereo not drawn),0%,13µM*,-10%,?,3%
COc1ccc(-c2cc3nc(C)c(CCC(=O)N4CCN(c5cccc(Cl)c5)CC4)c(C)n3n2)c(OC)c1,-18%,·,-26%,·,·

# Source: PubChem
